The text below walks through data of PubChem BioAssay AID602438 (Sanford-Burnham Center for Chemical Genomics, 2012).

Molecules are shown by their SMILES. The whole screen tested about 360,000 compounds, of which about 3,100 (0.86%) were called active. The list comes from a sample in which actives are over-represented; it also holds similar structures and randomly drawn compounds. A number with no mark means an inactive call.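 Rule for the calls: active = inhibition or corrected inhibition above about 18%, plus a signal ratio from 0.5 to 1.5 (limit read from the data, passing the limit was not always enough); inactive = the rest.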

For the test, the target named is Neuropilin-1 (Homo sapiens) (UniProt O14786). The test is described as follows: NRP-1/CendR peptide interaction modulators – biochemical, fluorescence polarization, uHTS, primary screen (AID 602438). The settings on record: FAM-RPARPAR peptide binding to NRP-1, fluorescence polarization; at 25 µM; stronger effect = higher value. (In general: Polarisation of emitted light reports the rotation of a fluorescent probe.)
Neuropilin-1 (Homo sapiens), sequence (O14786 whole entry, looked up): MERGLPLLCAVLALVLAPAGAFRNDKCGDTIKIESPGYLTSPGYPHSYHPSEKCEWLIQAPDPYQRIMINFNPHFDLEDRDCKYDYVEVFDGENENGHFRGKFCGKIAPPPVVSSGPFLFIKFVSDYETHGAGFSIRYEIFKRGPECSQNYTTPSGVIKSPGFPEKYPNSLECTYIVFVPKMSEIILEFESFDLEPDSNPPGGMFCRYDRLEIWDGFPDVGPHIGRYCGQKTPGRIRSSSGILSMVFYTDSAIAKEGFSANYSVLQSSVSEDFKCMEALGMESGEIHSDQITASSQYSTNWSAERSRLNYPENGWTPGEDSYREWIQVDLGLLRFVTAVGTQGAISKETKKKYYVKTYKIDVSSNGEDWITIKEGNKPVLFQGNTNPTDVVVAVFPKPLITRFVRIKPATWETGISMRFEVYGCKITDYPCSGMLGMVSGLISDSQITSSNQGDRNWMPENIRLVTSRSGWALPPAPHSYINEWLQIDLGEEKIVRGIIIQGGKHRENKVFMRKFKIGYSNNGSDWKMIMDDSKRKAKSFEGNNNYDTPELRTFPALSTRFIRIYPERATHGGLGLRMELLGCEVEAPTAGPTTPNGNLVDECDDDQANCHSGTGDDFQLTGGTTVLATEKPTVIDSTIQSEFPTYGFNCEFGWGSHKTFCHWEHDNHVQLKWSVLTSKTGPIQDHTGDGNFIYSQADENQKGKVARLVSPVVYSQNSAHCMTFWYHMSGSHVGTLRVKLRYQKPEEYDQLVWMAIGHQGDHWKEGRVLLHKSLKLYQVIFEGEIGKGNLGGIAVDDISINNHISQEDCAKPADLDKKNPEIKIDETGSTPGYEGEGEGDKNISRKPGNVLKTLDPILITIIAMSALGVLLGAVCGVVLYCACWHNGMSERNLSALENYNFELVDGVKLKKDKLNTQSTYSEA
By inhibition is commonly meant the relative decrease from the control value, in per cent. Take `CCC(C(=O)OC)n1cnc2scc(-c3ccc(C)cc3)c2c1=O` (configuration not stated): the inhibition was 91.3% (active).
Take `CCN(C(=O)COC(=O)c1ccccc1O)c1cccc2ccccc12`: the inhibition was 6.5%.
Take `Cc1cc(C)c(C(=O)CSc2nc(C)cc(=O)[nH]2)c(C)c1`: the inhibition was 26.7% (active).
`O=C(C1CCCO1)N(c1ccc(F)cc1)C1C=CS(=O)(=O)C1` (configuration not stated): the inhibition is -10.6%.
As to `CCc1ccc(-c2nc(SCC(=O)NC3CCCC3)n[nH]2)cc1`, the inhibition was -8.8%.
For `COc1cccc(/C=N/NC(=O)C(=O)N2CCCC2)c1` the value was -7.9%; for `CSCCC(NS(=O)(=O)c1ccc(C)cc1)C(=O)N(C)CC(=O)Nc1ccccc1Br` (configuration not stated), 3.9%.
For `CCOC(=O)c1c(/N=C/C2C(=O)CC(C)(C)CC2=O)sc(C)c1C` the value was -41.2%.
`CN(C)C(CNC(=O)c1cc(Br)c(Br)s1)c1ccco1` (configuration not stated): the inhibition was -4.5%.
With `O=C(COC(=O)c1ccc(S(=O)(=O)Nc2ccccc2)cc1)NCC1CCCO1` (configuration not stated), the inhibition is 9.7%.
`COc1ccc(OC)c(S(=O)(=O)NCCC(C)C)c1`: the inhibition was 6.4%.
On to `CC1(C(=O)Nc2ccc3c(c2)OCCO3)CSCC(=O)N1CCOc1ccccc1` (configuration not stated), for which the inhibition is -11.3%.
For the compound `CCN1C(=S)N[C@@H](CCc2ccccc2)[C@H](C(=O)OC)[C@H]1C`, the inhibition was 10.2%.
For `O=C(O)c1ccccc1N=N/C(=N/Nc1cc(S(=O)(=O)O)ccc1O)c1ccccc1` the value was 41.5% (active).
With `COc1cccc(-c2cc3nc(NCc4ccccc4OC)n(C)c(=O)c3s2)c1`, the inhibition was 9.9%.
In the case of `Cc1ccc(O)c(NC(=O)c2cc(-c3ccco3)on2)c1`, the inhibition is -12.1%.
In the case of `CCOc1ccc(-c2nc(C)sc2CC(=O)O)cc1`, the inhibition was 0.2%.
With `Cn1c(N)c(C(=O)COC(=O)/C=C/c2cccc(C(F)(F)F)c2)c(=O)n(C)c1=O`, the inhibition is 4.9%.
On to `Cc1nc(S(=O)(=O)c2ccc(Br)cc2)nc2c1CCC2`, for which the inhibition was 0.1%.
`C[n+]1ccc(C(=O)NCc2ccccc2)cc1`: the inhibition was 8.4%.
As to `COc1ccc(CCN=C2SCC(=O)N2Cc2ccccc2)cc1OC`, the inhibition is 32.3% (active).
As for `CN(CCO)C(=O)c1nc[nH]c1C(=O)N(C)Cc1ccccc1`, the inhibition was 9.7%.
Turning to `COC(=O)c1ccc(C(=O)Nc2cc(Cl)ccc2Cl)cc1NC(=O)c1ccccc1C`, the inhibition is -6%.
As to `O=C1CC2(CCCCC2)Oc2ccc(OCC(=O)N3CCOCC3)cc21`, the inhibition is 0.6%.
Take `Cc1ccc(C(=O)Nc2ccccc2-c2ccccc2)cc1S(=O)(=O)Nc1ccccc1`: the inhibition is 29.8% (active).
On to `O=C(O)C1CCN(c2ccc([N+](=O)[O-])cc2[N+](=O)[O-])CC1`, for which the inhibition is 27.4% (active).
On to `CC1=NN(C(=O)c2ccc(Br)cc2)C(O)(c2ccccc2)C1` (configuration not stated), for which the inhibition was -3%.
